Compound activity (PubChem)
Rows were chosen to be rich in hits. Some 8.1% of all compounds tested hit in one or more screens of this group.
MCF10A rerep – A quantitative high throughput screen for small molecules that induce DNA re-replication in MCF 10a normal breast cells; AID 624296, 2012; Potency, µM (titrated, usually from 46.1 µM), for inactives: top-dose activity, positive = re-replication, actives largely listed as activators; MCF 10A DNA re-replication, Hoechst nuclear intensity, 48 h; 350,000 tested, 2.9% active; further: % of control where 0% means no effect; nearly all actives have a fitted effect of over 50% in size
ELG1 repair inh – qHTS screen for small molecules that inhibit ELG1-dependent DNA repair in human embryonic kidney (HEK293T) cells expressing luciferase-tagged ELG1. HEK293T ELG1-luciferase reporter, luminescence, 16 h; DNA damage induced by 5-fluorouridine. Potency, µM (titrated, usually from 46.1 µM), for inactives: at the top dose activity change, negative = inhibition, hits mostly inhibitors. 330,000 tested, 2.3% active; further: on the % scale 0 is the no-effect control and ±100 the full control effect; nearly all actives have a fitted effect of over 55% in size
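DMSO vehicle served as the neutral condition. Each well held 2,000 cells given 5-fluorouridine plus compound; after 16 hr at 37 °C/5% CO2, ONE-Glo was added and luciferase measured 30 min later.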
KB-3-1 cytotox – qHTS assay for MDR1-selective chemotherapeutics: Primary screen using the parental adenocarcinoma cell KB-3-1 | KB-3-1 viability, CellTiter-Glo ATP luminescence, 72 h | Potency, µM (titrated, usually from 46.1 µM), actives largely listed as cytotoxic | 400,000 tested, 1.4% active; further: on the % scale 0 is the no-effect control and ±100 the full control effect; nearly all actives have a fitted effect of over 60% in size
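Cytotoxicity in the drug-sensitive parental line KB-3-1 was scored as loss of CellTiter-Glo luminescence following 72 h incubation with compound. Values come from curve fitting of normalized concentration-response data.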
SW480 rerep – A quantitative high throughput screen for small molecules that induce DNA re-replication in SW480 colon adenocarcinoma cells; SW480 DNA re-replication, Hoechst DNA content imaging, 48 h; 340,000 tested, 1.8% active; Potency, µM (highest dose often 46.1 µM), inactives show at the top dose re-replication activation, actives largely listed as activators; further: % of control where 0% means no effect; nearly all actives have a fitted effect of over 55% in size
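Cells (250 per well) received 23 nL compound or DMSO by pin tool and were kept 48 hr at 37 C, 5% CO2. Nuclei were then stained with Hoechst for 40 min and scanned for DNA content.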
KB-V1 MDR tox – qHTS assay for MDR1-selective chemotherapeutics: Primary screen using the drug-selected MDR subline cells KB-V1. AID 1347076, 2019. KB-V1 MDR cells viability, CellTiter-Glo, 72 h. Potency, µM (series often up to 46.1 µM), hits mostly cytotoxic. 400,000 tested, 3.4% active; further: on the % scale 0 is the no-effect control and ±100 the full control effect; nearly all actives have a fitted effect of over 60% in size
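Readout: CellTiter-Glo luminescence, 10 min after addition. Cells: KB-V1 MDR subline, 72 h at 37 degrees C with compound. Analysis: corrected, normalized data fitted to concentration-effect curves.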
Starred values were filed as active, the others as inactive; i = inactive; ? = inconclusive; · = no result shown; [ ] = dose if it differs, or a comment. The call rests on the fitted dose curve; in most records, active means well fitted curve in the direction sought with a large enough effect; inconclusive means small, poorly fitted or top-dose-only effect, or another doubt; inactive means no such curve, though single readings can be large; an effect the other way counts as inactive or inconclusive. Potency means the concentration at half of the fitted maximal effect.

SMILES	MCF10A rerep	ELG1 repair inh	KB-3-1 cytotox	SW480 rerep	KB-V1 MDR tox
COc1ccc(Cl)cc1Nc1cc(C)nc2ccccc12	?	·	?	-1%	?
CCC(C)(C)c1ccc(Oc2cccc(C(=O)O)c2)cc1	?	?	i	-4%	i
CCOc1ccccc1NC(=O)Cn1nnc(C(=O)NCc2ccco2)c1N	0.13µM*	1%	0.01µM*	?	0.26µM*
Cc1ccc(C2=Nn3c(COc4ccc(Cl)cc4)nnc3SC2CC(=O)O)cc1 (stereo unspecified)	0%	22%	i	-8%	i
CC(C)c1nnc(NC(=O)CCS(=O)(=O)c2nc(-c3cccs3)cc(C(F)(F)F)n2)s1	3.7µM*	?	i	?	i
O=C(NCC(c1ccco1)S(=O)(=O)c1cccs1)c1c(F)cccc1F (stereo unspecified)	·	·	i	·	i
CC1(C)CC(=O)C2=C(C1)N(Cc1ccco1)C(=O)C2(NC(=O)C1CCCCC1)C(F)(F)F (stereo unspecified)	1%	?	i	15%	?
CCn1nc(CC(C)C)cc1C(=O)N1CCCC(Nc2ccc(OC)cc2)C1 (stereo unspecified)	13%	-5%	i	-1%	i
N#Cc1ccc(C2CC(OCCF)=CC(=O)O2)cc1 (stereo unspecified)	·	·	i	·	i
CCOc1ccccc1N1CCN(C(=O)c2ccncc2)CC1	2%	12%	i	?	i
N#Cc1c(-c2ccccc2F)cc(C2CC2)nc1SCC(=O)c1cccs1	?	-20%	i	10µM*	?
COc1ccc2nc(C)cc(SCC(=O)NNC(=O)COc3ccccc3)c2c1	7%	-27%	i	-6%	?
COc1ccc(-c2cc(C(=O)Nc3c(C)n(C)n(-c4ccccc4)c3=O)c3ccccc3n2)cc1	-4%	16µM*	i	?	?
CCCC(=O)NC(c1cccs1)c1cc(Cl)c2cccnc2c1O (stereo unspecified)	26%	5%	?	1.3µM*	i
O=C1c2cccnc2C(=O)N1c1nc(-c2ccccc2)cs1	·	·	i	·	i
O=C(NCc1cccc(C(F)(F)F)c1)c1cc(Cl)ccc1Cl	1%	-9%	i	10µM*	i
c1ccc2c(c1)nnn2-c1ncnc2sc3c(c12)CCCC3	10%	8%	i	-5%	16µM*
O=C(CCc1ccccc1)NCC(=O)N/N=C/c1ccc(O)cc1O	?	8.2µM*	i	?	?
COc1ccccc1C(=O)Nc1nc2ccccc2s1	17%	?	?	-1%	?
COc1cc(Cl)c(C)cc1NC(=O)CNC(=O)Cn1ccc2ccccc2c1=O	·	·	i	·	i
O=C1CCC(C(=O)N2CCCO2)CN1Cc1cccc(C(F)(F)F)c1 (stereo unspecified)	15%	?	·	2%	·
C=CC[C@@H](CC(=O)N(CCO)Cc1ccccc1)C(=O)NC[C@@H](OC(=O)[C@@H](CC=C)Cc1ccc(F)cc1)c1ccccc1	?	?	?	-2%	?
O=C(NCc1ccccc1)c1cc(C2CCCCN2C(=O)c2ccc3c(c2)CCO3)on1 (stereo unspecified)	·	·	i	·	i
COc1ccc(-c2cc(C(F)(F)F)n3nc(C(=O)N(C)Cc4ccccc4)cc3n2)cc1OC	?	21µM*	i	21µM*	?
COc1cc(C(=O)N2CCN(c3ccccn3)CC2)cc(OC)c1OC	-8%	17%	i	-3%	i
SMILES	MCF10A rerep	ELG1 repair inh	KB-3-1 cytotox	SW480 rerep	KB-V1 MDR tox
O=c1cc(O)c(Cl)c[nH]1	1%	·	·	1%	·
N#C/C(=N\Nc1cccc(Cl)c1)C(=O)c1ccccc1	?	?	16µM*	-1%	?
CC(C)n1nc(C(=O)OCC(=O)NCCc2ccc(S(N)(=O)=O)cc2)c2ccccc2c1=O	-6%	·	i	-11%	i
CCOC(=O)c1cccc2c1-c1ccccc1/C2=N/O	12%	?	i	2%	i
COc1cc(Br)cc(C=Nc2cccc(C(F)(F)F)c2)c1O	21µM*	16%	?	-1%	i
COc1cccc(CNCc2c(C(=O)O)c(C)n(Cc3ccc(F)cc3Cl)c2C)c1OC	·	·	i	·	i
CC(O)CNc1ccc(-c2nn(C)c(=O)c3ccccc23)cc1[N+](=O)[O-] (stereo unspecified)	4%	?	9.2µM*	-4%	6.5µM*
OCCN1CCN(CC/C=C2/c3ccccc3Sc3ccc(Cl)cc32)CC1	4.6µM*	11%	i	29%	i
CCCC(C)Sc1nc2c([nH]1)c(=S)n(C)c(=O)n2C (stereo unspecified)	16%	·	?	?	8.2µM*
CN1OC[C@@H]2CN(Cc3ccccc3)[C@H](c3ccc(-n4ccnc4)cc3)C[C@@H]21	·	·	i	·	i
COC(=O)c1c(C)cccc1C1CN=NC12Cc1ccccc1C2=O (stereo unspecified)	-5%	·	i	-4%	21µM*
COc1ccc(CNC(=O)c2ccc(-c3ccccc3)cc2)cc1	3%	?	i	-5%[9.22 µM]	i
COc1ccc(C(=O)N2CCC(c3ccncc3)CC2)cc1OC	·	·	i	·	i
CC(C)C(c1nnnn1C1CCCC1)N(C)C1CCCCC1 (stereo unspecified)	-6%	-1%	i	-8%	18µM*
CC1(C(=O)NS(=O)(=O)Cc2ccccc2C(F)(F)F)CCN1C(=O)c1ccccc1 (stereo unspecified)	·	·	i	·	i
Cc1ccc(CNn2cnnc2SCc2ccc(F)cc2)cc1	4%	?	?	6%	15µM*
CC(Sc1nc(-c2ccccc2)cc(C(F)(F)F)n1)C(=O)N1CCCCC1 (stereo unspecified)	21µM*	?	i	?	?
CCc1ccc(OCCNC(=O)c2ccccc2SCc2ccccc2)cc1	16µM*	-7%	?	8%	?
O=C(NCCc1ccc(F)cc1)Nc1ccc([N+](=O)[O-])cc1	?	?	?	15%	i
Cc1ccc(C)n1-n1cnc2scc(-c3cccs3)c2c1=O	-2%	4%	i	13%	i
O=C(Nc1ccc2c(c1)CCC2)C1CCCN(c2ncccn2)C1 (stereo unspecified)	4%	?	i	-3%	i
CC(C)(C)OC(=O)NCc1ccc(CNC(=O)c2nc[nH]c2C(=O)N2CCN(C(=O)OC(C)(C)C)CC2)cc1	24%	12µM*	?	-1%	i
CN(C)CC/C=C1\c2cc(F)ccc2CSc2ccccc21	9%	2%	i	14%	21µM*
O=C(c1ccco1)N(CCCN1CCOCC1)c1nc(-c2ccc(F)cc2)cs1	3%	9.2µM*	i	?	?
CCc1ccc(Nc2nnc(SCC(=O)NC(=O)c3cccn3C)s2)cc1	18µM*	?	?	?	?
Brc1cc2c(cc1C1Nc3ccccc3C3C=CCC31)OCO2 (stereo unspecified)	?	-9%	?	16µM*	?
Cn1c(Sc2ccc(Cl)cc2)c(C=O)c2ccccc21	?	7.3µM*	?	?	?
CCOc1ccc2nc(C)cc(Nc3cccc([N+](=O)[O-])c3)c2c1	18µM*	-3%	i	?	15µM*
COc1cc(C(=O)N/C(=C/c2ccc(F)cc2)C(=O)NC(C(=O)O)c2ccccc2)cc(OC)c1OC (stereo unspecified)	6%	0%	i	-10%	i
